# Laboratory results as given in the OligoGym collection.
# Molecular target: MOBKL1B
# Test: pooled miR-30 sensor sort-seq; sequence = guide strand
# Details: shRNA
# Further: reference of the scale not given here.
row,Sequence,sensor-assay potency score (higher = more potent)
1,TTTAATATTAGTACCATCTGCC,0.311
2,AAGAGTTTCATCATCAAGCTGA,0.471
3,TTCATCATCAAGCTGATCTTGA,0.57
4,TTAATTCTTGAAGAGGTGCCAG,-0.419
5,TTGAATGTTTTAGAAGAGCGGC,-0.634
6,TTTTAATATTAGTACCATCTGC,-0.715
7,TATGTGATAACAACAAGAGTGG,-0.235
8,TAAAAGAATAAAACCAATCTGA,-0.367
9,TAATTCTTGAAGAGGTGCCAGC,-0.967

# Molecular target: MOCS3
# Test: as above
# Details: shRNA
row,Sequence,sensor-assay potency score (higher = more potent)
1,TTAGAAAGCATTTTGACTGGGG,0.772
2,TCAAAGAGCAACAAGCTGCCAC,-0.221
3,TTTGCAAATCACATAAATGGGG,-0.854
4,TTTCTGTGAGTCATTTCCCAGT,-0.966
5,TATTATGGCAATCCACATCTTT,-0.453
6,TTGCAAATCACATAAATGGGGA,-0.379
7,TTGAGCTGCTGATAAGGACTGG,-0.00969
8,TTAAAGGGTCTAACTCTTGAGC,-0.607
9,AACAAGTGTATCTTTGAGGTAT,0.286
10,TTGGTCACTGTCTCCGCTGGGG,-0.474
11,TAGCGCAGAATCTCATCTCGGG,-0.0421
12,TAGTCGGTGACAGAAACACGCT,-0.908
